# Measured values as given in PubChem BioAssay.
# Values joined by “and” are separate entries in the source; they are usually repeats but may differ in a detail not shown here. Equal entries are not always repeated. Records with an inconclusive call do not appear. For some of these results: Results with a measured potency or affinity are listed apart. Active and inactive are the calls of the source. Rule as the data show it, unless noted: active = parasite load remaining mostly below about 12% (no sharp cut-off); inactive = mostly above about 10%.
# Columns and labels:
# [1] = molecular target: ATP-dependent translocase ABCB1 (Homo sapiens) (UniProt P08183); test: P-glycoprotein substrate transport blockade – cell-based (AID 377; in the data active = fluorescence slope change above about 50%); details: MDR1-expressing cells, fluorescent substrate accumulation slope; stronger effect = higher value; concentration not given here
# Chain of ATP-dependent translocase ABCB1 (Homo sapiens) (P08183 whole entry, looked up): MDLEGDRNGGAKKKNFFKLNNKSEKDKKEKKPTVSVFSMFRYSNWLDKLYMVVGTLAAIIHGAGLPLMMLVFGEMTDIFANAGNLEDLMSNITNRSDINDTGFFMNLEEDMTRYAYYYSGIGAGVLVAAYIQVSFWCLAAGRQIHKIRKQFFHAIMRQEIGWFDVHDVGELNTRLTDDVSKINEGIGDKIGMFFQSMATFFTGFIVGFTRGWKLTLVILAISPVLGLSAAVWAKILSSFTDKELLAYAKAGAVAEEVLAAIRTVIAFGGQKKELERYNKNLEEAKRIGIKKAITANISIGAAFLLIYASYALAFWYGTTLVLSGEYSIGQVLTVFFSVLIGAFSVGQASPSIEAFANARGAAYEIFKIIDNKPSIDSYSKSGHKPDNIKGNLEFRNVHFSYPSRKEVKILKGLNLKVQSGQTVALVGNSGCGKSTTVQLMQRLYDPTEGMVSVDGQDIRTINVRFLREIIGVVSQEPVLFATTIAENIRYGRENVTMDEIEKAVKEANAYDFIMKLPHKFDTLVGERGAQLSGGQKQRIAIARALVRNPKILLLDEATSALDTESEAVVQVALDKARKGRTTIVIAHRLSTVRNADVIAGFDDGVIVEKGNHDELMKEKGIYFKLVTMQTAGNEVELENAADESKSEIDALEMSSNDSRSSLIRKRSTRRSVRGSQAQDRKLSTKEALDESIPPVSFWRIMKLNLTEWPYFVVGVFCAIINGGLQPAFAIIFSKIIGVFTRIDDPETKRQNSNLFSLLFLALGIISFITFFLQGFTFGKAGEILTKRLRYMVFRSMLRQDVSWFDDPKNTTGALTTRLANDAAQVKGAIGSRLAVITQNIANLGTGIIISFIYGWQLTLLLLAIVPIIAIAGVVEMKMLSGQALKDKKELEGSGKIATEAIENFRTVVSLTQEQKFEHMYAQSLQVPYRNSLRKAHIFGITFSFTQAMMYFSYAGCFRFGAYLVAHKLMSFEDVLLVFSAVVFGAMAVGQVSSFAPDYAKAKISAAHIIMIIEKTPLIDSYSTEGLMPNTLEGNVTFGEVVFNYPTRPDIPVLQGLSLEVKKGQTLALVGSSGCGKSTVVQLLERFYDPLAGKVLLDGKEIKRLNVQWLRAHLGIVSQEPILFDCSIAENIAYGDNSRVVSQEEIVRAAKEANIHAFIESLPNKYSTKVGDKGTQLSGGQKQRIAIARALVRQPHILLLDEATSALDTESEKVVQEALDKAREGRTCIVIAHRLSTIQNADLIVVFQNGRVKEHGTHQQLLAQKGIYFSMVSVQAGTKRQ
# [2] = blockers of polyQ-driven CASP3 activation – cell-based (AID 1583); details: polyglutamine-induced caspase-3 activation, cell assay; stronger effect = higher value;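 tested at 10 µM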
# [3] = yeast 75Q aggregation reduction – 75Q-TubU reporter (AID 1593); details: Yeast 75Q polyglutamine aggregation reporter
# [4] = restoration of touch response, mutant HTT neurons – whole organism, C. elegans mechanosensory neurons, N-terminal huntingtin (AID 1599); details: C. elegans polyQ-huntingtin mechanosensory neurons, stronger effect = higher value
# [5] = blockers of cytochrome c efflux from mitochondria – biochemical, purified mitochondria (AID 1603); details: stronger effect = lower value;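 also: mouse liver mitochondria challenged with calcium chloride; signal normalized to the plate average as 100%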
# [6] = polyglutamine aggregate formation blockers (AID 1604); details: polyglutamine-induced protein aggregation inhibition assay; stronger effect = higher value; tested at 2.5 µM
# [7] = glutamate transport activators, MN-1 cells, MN-1 cell line (AID 1612); details: MN-1 motor neuron cells, stronger effect = higher value;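 also: tested at 1 µM final; 0% = mean of DMSO vehicle wells on each plate; positive means more glutamate uptake than control and negative means less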
# [8] = GFP-Q80 aggregate reduction, neuronal-like cells, cell-based, NGF-treated PC12, GFPQ80 (AID 1614); details: PC12 NGF-treated GFP-polyQ80 inclusion reduction;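 also: lower means fewer inclusions and 0 means no inclusions at all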
# [9] = 75Q-TubH aggregate inhibition, S. cerevisiae, yeast (AID 1616); details: S. cerevisiae 75Q-TubH polyglutamine aggregation suppression; stronger effect = higher value
# [10] = compounds altering viability of human ES cells (AID 493140; call rule not given here;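 also: cells exposed to compounds for four days before counting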); details: human embryonic stem cell survival screen; stronger effect = higher value
# [11] = P. berghei load reduction in hepatocytes – cell-based, HepG2, luciferase luminescence, HepG2 viability, primary screen (AID 624349);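 also: 100% = mean of DMSO negative control wells on the same plate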; details: P. berghei liver stage in HepG2, luciferase luminescence, concentration not given here; parasite load remaining: stronger effect = lower value; viability: measured here: HepG2 viability without parasites
# [12] = molecular target: 6-phosphogluconate dehydrogenase, decarboxylating (Homo sapiens) (UniProt P52209); test: inhibition of human phosphogluconate dehydrogenase – biochemical, recombinant enzyme, NADPH absorbance, primary screen (AID 1159550;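 active = at least 20% inhibition of 6-phosphogluconate dehydrogenase activity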); details: recombinant 6PGD, NADPH absorbance 341 nm; at 10 µM; stronger effect = higher value
# Chain of 6-phosphogluconate dehydrogenase, decarboxylating (Homo sapiens) (P52209 whole entry, looked up): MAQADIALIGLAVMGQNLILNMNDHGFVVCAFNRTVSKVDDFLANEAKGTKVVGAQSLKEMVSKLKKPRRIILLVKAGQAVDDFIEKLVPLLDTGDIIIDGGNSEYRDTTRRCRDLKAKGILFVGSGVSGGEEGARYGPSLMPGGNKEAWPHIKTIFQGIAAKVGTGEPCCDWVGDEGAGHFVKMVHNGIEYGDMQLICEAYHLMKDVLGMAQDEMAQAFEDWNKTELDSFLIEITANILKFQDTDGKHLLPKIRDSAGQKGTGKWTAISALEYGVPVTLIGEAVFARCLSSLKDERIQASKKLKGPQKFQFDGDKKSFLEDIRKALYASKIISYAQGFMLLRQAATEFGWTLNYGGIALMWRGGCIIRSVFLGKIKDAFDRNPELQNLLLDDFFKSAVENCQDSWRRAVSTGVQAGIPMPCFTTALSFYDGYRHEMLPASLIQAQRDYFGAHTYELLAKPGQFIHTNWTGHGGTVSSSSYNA
# [13] = EMT-state selective cytotoxicity in co-culture – imaging, PC-3E GFP, TEM4-18 mCherry, primary screen (AID 1345086;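 active = compounds killing one labelled cell type while sparing the other, by normalised counts and ratio limits, not self-fluorescent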;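 as to all read-outs here: cells exposed to compound for 72 h before imaging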;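 as to red/green cell ratio (normalised): normalised mesenchymal count divided by normalised epithelial count so high means epithelial killing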); details: PC-3E GFP / TEM4-18 mCherry co-culture, imaging cell counts, at 1 µM; for red/green cell ratio (normalised): actives lie on both sides, counts scaled to control wells, 1 = unselective
# [14] = viability loss with induced miR-34 in A549 – imaging, A549 dox-inducible miR-34, nuclei and caspase counts, primary screen (AID 1347080;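 active = compounds whose cell count with miR-34 switched on is under 0.7 times the count with it off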); details: A549 miR-34 inducible, Hoechst nuclei count, 48 h
# [15] = molecular target: Mitogen-activated protein kinase 7 (Homo sapiens) (UniProt Q13164); test: Gal4-ERK5 driven luciferase induction – cell-based, HTS, primary screen (AID 1508626;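 active = luciferase signal above three times the same-plate solvent-only control wells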;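 also: luciferase driven by Gal4-ERK5 fusion binding five Gal4 sites before minimal TATA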); details: HeLa Gal4-ERK5 transactivation, 18 h, at 5 µM, stronger effect = higher value
# Chain of Mitogen-activated protein kinase 7 (Homo sapiens) (Q13164 whole entry, looked up, the tested form may be a part): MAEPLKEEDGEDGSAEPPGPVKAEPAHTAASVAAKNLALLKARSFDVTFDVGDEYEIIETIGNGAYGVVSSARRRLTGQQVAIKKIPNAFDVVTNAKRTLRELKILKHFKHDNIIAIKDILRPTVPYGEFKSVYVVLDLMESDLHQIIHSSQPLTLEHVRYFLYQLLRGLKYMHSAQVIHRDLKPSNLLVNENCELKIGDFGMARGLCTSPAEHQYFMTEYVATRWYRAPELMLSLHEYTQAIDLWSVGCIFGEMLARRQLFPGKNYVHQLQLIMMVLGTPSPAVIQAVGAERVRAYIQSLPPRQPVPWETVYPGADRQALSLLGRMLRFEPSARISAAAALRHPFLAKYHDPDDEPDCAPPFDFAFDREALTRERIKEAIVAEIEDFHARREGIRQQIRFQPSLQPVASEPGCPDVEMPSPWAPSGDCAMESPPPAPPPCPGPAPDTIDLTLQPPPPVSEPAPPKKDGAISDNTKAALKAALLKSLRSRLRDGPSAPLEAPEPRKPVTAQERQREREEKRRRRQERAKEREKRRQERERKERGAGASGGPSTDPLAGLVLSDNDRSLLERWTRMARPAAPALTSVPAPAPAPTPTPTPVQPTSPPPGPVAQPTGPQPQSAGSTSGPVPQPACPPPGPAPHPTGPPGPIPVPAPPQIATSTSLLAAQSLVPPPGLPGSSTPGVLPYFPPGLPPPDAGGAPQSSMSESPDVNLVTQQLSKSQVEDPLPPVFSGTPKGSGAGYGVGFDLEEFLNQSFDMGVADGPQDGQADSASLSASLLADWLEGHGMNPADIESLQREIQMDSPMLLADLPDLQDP
# [16] = molecular target: NAD(+) hydrolase SARM1 (Homo sapiens) (UniProt Q6SZW1); test: blocking NAD cleavage by SARM1 SAM-TIR – cell lysate, NAD-Glo luminescence (AID 1508614;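 active = compound whose remaining NAD level is above about 45 nM, limit read from the data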;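 also: higher remaining NAD means stronger inhibition of SARM1 NADase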); details: SAM-TIR HEK293T lysate NADase, at 1 µM, stronger effect = higher value
# Chain of NAD(+) hydrolase SARM1 (Homo sapiens) (Q6SZW1 whole entry, looked up): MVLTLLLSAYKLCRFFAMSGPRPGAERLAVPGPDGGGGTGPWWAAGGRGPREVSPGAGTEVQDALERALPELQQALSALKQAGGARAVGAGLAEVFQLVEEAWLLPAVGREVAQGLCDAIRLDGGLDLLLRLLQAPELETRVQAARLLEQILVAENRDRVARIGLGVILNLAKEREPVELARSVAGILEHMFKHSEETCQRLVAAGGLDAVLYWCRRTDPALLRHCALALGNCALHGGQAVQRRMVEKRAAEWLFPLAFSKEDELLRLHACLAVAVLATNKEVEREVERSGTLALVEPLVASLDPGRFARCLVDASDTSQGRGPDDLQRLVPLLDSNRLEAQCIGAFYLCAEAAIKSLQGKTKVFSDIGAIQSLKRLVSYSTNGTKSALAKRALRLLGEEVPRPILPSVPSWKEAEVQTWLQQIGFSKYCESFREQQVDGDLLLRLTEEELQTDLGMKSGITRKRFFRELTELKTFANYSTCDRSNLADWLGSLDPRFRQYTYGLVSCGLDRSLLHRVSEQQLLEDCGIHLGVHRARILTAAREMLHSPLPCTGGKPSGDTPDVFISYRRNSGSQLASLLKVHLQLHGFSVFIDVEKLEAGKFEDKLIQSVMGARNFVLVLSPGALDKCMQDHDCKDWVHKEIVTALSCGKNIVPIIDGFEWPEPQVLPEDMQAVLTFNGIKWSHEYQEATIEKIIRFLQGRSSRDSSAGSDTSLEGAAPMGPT
# [17] = galactose survival enhancers in mitochondrial complex I cybrids – cell-based, galactose medium, ATP luminescence, primary screen (AID 1645843;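 active = z-score of at least 1.8 in each of two replicates, scored against plate mean and spread of sample wells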;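 also: positive z means more ATP and so rescue of galactose-driven cybrid death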); details: complex I mutant cybrid cells, 72 h, stronger effect = higher value
# [18] = measured here: epithelial PC-3E GFP cell survival
# [19] = measured here: mesenchymal TEM4-18 mCherry cell survival
# [20] = stronger effect = lower value, cell number ratio, induced over uninduced
# [21] = measured here: relative caspase fold change +Dox/-Dox
# [22] = measured here: total cells with miR-34 induction, stronger effect = lower value
# [23] = measured here: total cells without miR-34 induction
smiles,measurement,setting,value
COc1ccc([C@@H]2CC(=O)c3c(O)cc(O)cc3O2)cc1O,fluorescence slope change,[1],5.5% (inactive)
same,inhibition,[2],11%
same,score,[3],0.56
same,rescue above control,[4],6.5
same,cytochrome c release ratio,[5],0.93
same,inhibition of aggregation,[6],17%
same,glutamate uptake change,[7],0%
same,inclusion score,[8],2
same,aggregation suppression score,[9],0.264
same,survival,[10],17.8 (inactive)
same,parasite load remaining,[11],25.2% (inactive) and 110% (inactive)
same,viability,[11],46.9% and 88%
same,inhibition,[12],4.68% (inactive)
same,red/green cell ratio (normalised),[13],0.91 (inactive)
same,normalised cell number,[13]; [18],1.28
same,normalised cell number,[13]; [19],1.16
same,fold change,[14]; [20],0.922 (inactive) and 1.13 (inactive)
same,fold change,[14]; [21],1.33 and 0.691
same,cell count,[14]; [22],8710 and 6120
same,cell count,[14]; [23],9450 and 5440
same,luciferase signal,[15],48 AU (inactive)
C=Cc1c(C)/c2[n-]/c1=C\c1[n-]c(c(CC)c1C)/C=c1\[n-]c3c(c1C)C(=O)C(C(=O)[O-])C=3c1[n-]c(c(C)c1CCC(=O)[O-])\C=2.[Cu].[Na+].[Na+] (stereo not drawn),parasite load remaining,[11],101% (inactive) and 38.1% (inactive)
same,viability,[11],71.3% and 170%
same,inhibition,[12],37.8% (active)
same,red/green cell ratio (normalised),[13],0.85 (inactive)
same,normalised cell number,[13]; [18],1.03
same,normalised cell number,[13]; [19],0.87
same,fold change,[14]; [20],0.937 (inactive)
same,fold change,[14]; [21],2.82
same,cell count,[14]; [22],11500
same,cell count,[14]; [23],12300
CC(=O)Oc1cccc(C(=O)O)c1OC(C)=O,inhibition,[12],0.748% (inactive)
same,red/green cell ratio (normalised),[13],0.81 (inactive)
same,normalised cell number,[13]; [18],1.05
same,normalised cell number,[13]; [19],0.86
same,remaining NAD,[16],10 nM (inactive)
C1CNCCN1,inhibition,[2],15.3%
same,score,[3],1.95
same,rescue above control,[4],-1.97
same,cytochrome c release ratio,[5],1.16
same,inhibition of aggregation,[6],15.4%
same,glutamate uptake change,[7],-12.2%
same,inclusion score,[8],2
same,aggregation suppression score,[9],1.67
same,parasite load remaining,[11],96.9% (inactive) and 59.4% (inactive)
same,viability,[11],74.5% and 108%
same,inhibition,[12],7.35% (inactive)
same,red/green cell ratio (normalised),[13],1.22 (inactive)
same,normalised cell number,[13]; [18],0.8
same,normalised cell number,[13]; [19],0.98
same,fold change,[14]; [20],0.887 (inactive)
same,fold change,[14]; [21],2.06
same,cell count,[14]; [22],11000
same,cell count,[14]; [23],12400
same,remaining NAD,[16],10 nM (inactive)
same,luciferase signal,[15],560 AU (inactive)
C[n+]1c2cc(N)ccc2cc2ccc(N)cc21,score,[3],0.44
same,rescue above control,[4],0
same,cytochrome c release ratio,[5],0.97
same,inhibition of aggregation,[6],91.3%
same,glutamate uptake change,[7],14.1%
same,aggregation suppression score,[9],0.101
same,parasite load remaining,[11],25.5% (inactive) and -0.145% (inactive)
same,viability,[11],41.9% and 34.3%
same,inhibition,[12],-0.987% (inactive)
same,red/green cell ratio (normalised),[13],0.5 (active)
same,normalised cell number,[13]; [18],0.8
same,normalised cell number,[13]; [19],0.4
same,fold change,[14]; [20],1.05 (inactive)
same,fold change,[14]; [21],0.642
same,cell count,[14]; [22],1590
same,cell count,[14]; [23],1510
same,remaining NAD,[16],10 nM (inactive)
same,luciferase signal,[15],24 AU (inactive)
O=c1[nH]c(=O)n(C2C[C@H](O)[C@@H](CO)O2)cc1C(F)(F)F (stereo partly drawn),parasite load remaining,[11],74% (inactive) and 246% (inactive) and 30.9% (inactive)
same,viability,[11],71.7% and 82.9% and 99%
same,inhibition,[12],10.3% (inactive)
same,red/green cell ratio (normalised),[13],1.34 (inactive)
same,normalised cell number,[13]; [18],0.93
same,normalised cell number,[13]; [19],1.25
same,fold change,[14]; [20],1.06 (inactive) and 0.925 (inactive)
same,fold change,[14]; [21],0.737 and 3.77
same,cell count,[14]; [22],2260 and 12300
same,cell count,[14]; [23],2140 and 13300
CN1CC(=O)N=C1N,inhibition,[2],-27.2%
same,score,[3],1.33
same,rescue above control,[4],-3.62
same,cytochrome c release ratio,[5],0.51
same,inhibition of aggregation,[6],97.4%
same,glutamate uptake change,[7],32%
same,inclusion score,[8],2
same,aggregation suppression score,[9],1.7
same,inhibition,[12],10.8% (inactive)
same,red/green cell ratio (normalised),[13],1.04 (inactive)
same,normalised cell number,[13]; [18],0.96
same,normalised cell number,[13]; [19],1
same,remaining NAD,[16],10 nM (inactive)
same,luciferase signal,[15],68 AU (inactive)
CN1C(CC(=O)c2ccccc2)CCCC1CC(O)c1ccccc1 (stereo not drawn),inhibition,[2],17.8%
same,score,[3],1.4
same,rescue above control,[4],-4.31
same,cytochrome c release ratio,[5],0.5
same,inhibition of aggregation,[6],65.4%
same,glutamate uptake change,[7],3.53%
same,inclusion score,[8],2
same,aggregation suppression score,[9],1.27
same,parasite load remaining,[11],97.3% (inactive)
same,viability,[11],69.7%
same,inhibition,[12],-10.3% (inactive)
same,red/green cell ratio (normalised),[13],1.04 (inactive)
same,normalised cell number,[13]; [18],0.88
same,normalised cell number,[13]; [19],0.92
same,fold change,[14]; [20],0.965 (inactive)
same,fold change,[14]; [21],1.77
same,cell count,[14]; [22],10200
same,cell count,[14]; [23],10600
same,remaining NAD,[16],10 nM (inactive)
same,luciferase signal,[15],268 AU (active)
same,z-score,[17],0.16 (inactive)
COc1cc2cc3c4cc(OC)c(OC)cc4cc[n+]3c(C)c2cc1OC,survival,[10],0.333 (inactive)
same,parasite load remaining,[11],91.2% (inactive) and 45.3% (inactive) and 68.5% (inactive)
same,viability,[11],98.6% and 66.5% and 73.3%
same,inhibition,[12],13.7% (inactive)
same,red/green cell ratio (normalised),[13],0.8 (inactive)
same,normalised cell number,[13]; [18],1
same,normalised cell number,[13]; [19],0.8
same,fold change,[14]; [20],0.879 (inactive)
same,fold change,[14]; [21],1.23
same,cell count,[14]; [22],8980
same,cell count,[14]; [23],10200
same,luciferase signal,[15],72 AU (inactive)
CCCCCCCCCCCCCCCC(=O)OC/C=C(C)/C=C/C=C(C)/C=C/C1=C(C)CCCC1(C)C,inhibition,[2],-19.1%
same,score,[3],1.38
same,rescue above control,[4],3.93
same,cytochrome c release ratio,[5],1.03
same,inhibition of aggregation,[6],46%
same,glutamate uptake change,[7],4.94%
same,inclusion score,[8],2
same,aggregation suppression score,[9],0.6
same,parasite load remaining,[11],174% (inactive) and 50.5% (inactive)
same,viability,[11],86.2% and 95%
same,inhibition,[12],1.58% (inactive)
same,red/green cell ratio (normalised),[13],1.41 (inactive)
same,normalised cell number,[13]; [18],0.95
same,normalised cell number,[13]; [19],1.34
same,fold change,[14]; [20],0.809 (inactive)
same,fold change,[14]; [21],0.861
same,cell count,[14]; [22],9920
same,cell count,[14]; [23],12300
same,remaining NAD,[16],10 nM (inactive)
same,luciferase signal,[15],624 AU (active)
O=c1ccc2cc(O)c(O)cc2o1,survival,[10],5.75 (inactive)
same,parasite load remaining,[11],19.5% (inactive) and 73.2% (inactive)
same,viability,[11],92.8% and 68.7%
same,inhibition,[12],2.61% (inactive)
same,red/green cell ratio (normalised),[13],1.16 (inactive)
same,normalised cell number,[13]; [18],0.88
same,normalised cell number,[13]; [19],1.02
same,fold change,[14]; [20],0.832 (inactive)
same,fold change,[14]; [21],1.64
same,cell count,[14]; [22],6390
same,cell count,[14]; [23],7680
same,luciferase signal,[15],72 AU (inactive)
